# Measured values: PubChem BioAssay AID2557 (NMMLSC, 2010)
# Several values for one entry are separate records, joined by “and”; a condition that tells them apart may be missing. Equal values may be shown once. Hit rate of the full screen: of about 330,000 compounds, about 650 (0.2%) were called active. Cut-off read from the data, not from the text of the source: active = inhibition above about 50%; inactive = the rest. Many of the other results were omitted from the sample, so actives are more common in it than they were. More than one record can exist for a structure, and the calls need not agree.
# Target: Integrin alpha-4 (Homo sapiens) (UniProt P13612)
# Test: VLA-4 integrin binding inhibitors – MLPCN library, flow cytometry, VLA-4 expressing cells, VLA-4 allosteric modulator project, primary screen (AID 2557)
# Settings: ligand binding flow cytometry, stronger effect = higher value, about 7 µM as worked out from the volumes in the protocol
# Integrin alpha-4 (Homo sapiens), sequence (P13612 whole entry, looked up): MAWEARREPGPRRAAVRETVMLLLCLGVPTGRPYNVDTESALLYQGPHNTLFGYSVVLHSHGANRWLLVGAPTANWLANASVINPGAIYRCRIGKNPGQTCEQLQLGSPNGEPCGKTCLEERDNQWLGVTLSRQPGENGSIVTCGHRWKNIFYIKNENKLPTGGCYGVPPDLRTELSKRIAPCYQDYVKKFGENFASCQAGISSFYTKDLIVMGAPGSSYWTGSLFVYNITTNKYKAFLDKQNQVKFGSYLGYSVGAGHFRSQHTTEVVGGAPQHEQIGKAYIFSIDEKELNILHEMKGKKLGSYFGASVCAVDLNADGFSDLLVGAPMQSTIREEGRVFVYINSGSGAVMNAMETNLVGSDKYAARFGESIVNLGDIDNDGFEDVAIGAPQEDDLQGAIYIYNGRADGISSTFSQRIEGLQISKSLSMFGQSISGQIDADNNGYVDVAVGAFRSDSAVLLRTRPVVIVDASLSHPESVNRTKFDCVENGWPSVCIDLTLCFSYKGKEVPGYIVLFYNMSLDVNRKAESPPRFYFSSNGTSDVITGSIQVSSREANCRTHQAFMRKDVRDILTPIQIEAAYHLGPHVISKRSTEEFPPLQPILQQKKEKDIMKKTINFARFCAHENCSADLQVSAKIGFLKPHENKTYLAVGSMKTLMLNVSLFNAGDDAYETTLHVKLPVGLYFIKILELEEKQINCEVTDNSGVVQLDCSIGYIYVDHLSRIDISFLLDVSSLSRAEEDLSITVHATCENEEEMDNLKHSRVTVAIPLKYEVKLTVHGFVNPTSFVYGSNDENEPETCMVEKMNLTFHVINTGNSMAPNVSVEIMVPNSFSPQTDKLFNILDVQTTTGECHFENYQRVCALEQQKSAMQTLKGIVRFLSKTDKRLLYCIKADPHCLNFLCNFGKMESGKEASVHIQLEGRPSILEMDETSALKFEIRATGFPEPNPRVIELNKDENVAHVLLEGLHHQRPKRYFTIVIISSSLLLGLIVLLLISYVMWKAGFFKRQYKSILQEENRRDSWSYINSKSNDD
row,Compound,inhibition
1,COc1ccccc1NC(=O)c1cc(Cl)nnc1Cl,50.6% (active)
2,N#C/C(=C/c1ccc(Cl)cc1)NC(=O)c1ccccc1,-2.66% (inactive)
3,Cc1cc(C(=O)NNC(=S)NC(C)c2ccccc2)cs1 (stereo not given),6.13% (inactive)
4,Cc1cccc(OCCCC(=O)Nc2ccc(S(=O)(=O)N3CCCC3)cc2)c1,6.35% (inactive)
5,COc1ccccc1CNC(=O)c1ccc(Cl)c(S(=O)(=O)N2CCCC2)c1,4.64% (inactive)
6,OCC[C@H]1C[C@H](O)[C@@H](O)[C@]2(CCc3ccccc3O2)O1,-21% (inactive)
7,CCN(CC(=O)NCc1ccc(Cl)cc1)C(=O)CSc1ccccc1,-3.34% (inactive)
8,CCOCCCN(C(=O)Cn1nnc(-c2ccc(OC)c(OC)c2)n1)C(CC)C(=O)NC1CCCC1 (stereo not given),4.18% (inactive)
9,Nc1nnnn1/N=C/c1cccc(Br)c1,0.88% (inactive)
10,CCN(CC(=O)Nc1c(F)cccc1F)C(=O)c1ccc(S(=O)(=O)N2CCCCC2)cc1,-0.6% (inactive)
11,CC(C)C[C@@H](CO)N1CCN(Cc2ccc(O)cc2)CCC1=O,25.2% (inactive)
12,CC(=NCc1ccc2c(c1)OCO2)C1=C(O)c2ccccc2C1=O,3.18% (inactive)
13,CCOC(=O)c1ccc(NC(=O)c2ccc(NC(=O)C3CCCO3)cc2)cc1 (stereo not given),6.76% (inactive)
14,O=C1NC2(CCCCC2)N=C1c1ccccc1,7.05% (inactive)
15,CCc1ccc2c(c1)C1(NN=C(c3ccccc3)S1)C(=O)N2 (stereo not given),92.2% (active)
16,CCNC(=S)NNC(=O)C1CCN(Cc2ccccc2)CC1,8.74% (inactive)
17,COc1ccc(CCNC(=O)CCC(=O)NC2CCCCC2)cc1OC,4.77% (inactive)
18,COC(=O)[C@@H]1C[C@@]2(O)[C@@H](O)[C@@H](O)[C@@H](O)C[C@H]2N1Cc1ccc(C)s1,23.4% (inactive)
19,COc1cc(OC)cc(C(=O)NCC(=O)N2CCCCCCC2)c1,2.18% (inactive)
20,Cc1noc(COc2ccccc2OCc2onc(C)c2Cl)c1Cl,-0.81% (inactive)
21,Cc1cnc(NC(=O)C2CCCC2)s1,92.5% (active)
22,CC1(C)SC2C(NC(=O)COc3ccccc3)C(=O)N2C1C(=O)O (stereo not given),5.73% (inactive) and 56.2% (active)
23,O=C(NN1C(=O)C2C3C=CC(C4CC34)C2C1=O)c1ccc(Cl)cc1 (stereo not given),0.6% (inactive)
24,NC(=O)c1ccsc1NC(=O)c1ccco1,-45.2% (inactive)

row,Compound,inhibition
1,Cc1cc(C(=O)OC(C)C(=O)Nc2cccc(S(=O)(=O)N3CCOCC3)c2)c(C)o1 (stereo not given),5.58% (inactive)
2,Cc1sc2ncnc(Sc3nc4ccccc4s3)c2c1C,8.09% (inactive)
3,CCC/C(O)=C1\C(=O)CC(C)(C)CC1=Nc1ccccc1OC,15.2% (inactive)
4,Cc1ccccc1OC(=O)Cn1c(C(F)(F)F)nc2ccccc21,7.11% (inactive)
5,Cc1nnc(SCC(=O)Nn2cnnc2)s1,-1.38% (inactive)
6,CCCNS(=O)(=O)c1ccc2c(c1)CCCN2C(C)=O,9.08% (inactive)
7,COCCOC(=O)C1=C(C)NC(=O)NC1c1ccc(Cl)cc1 (stereo not given),0.04% (inactive)
8,Cc1cc(C)c(C#N)c(SCC(=O)NN2CC(=O)N(c3ccccc3F)CC2=O)n1,13.8% (inactive)
9,Cc1ccc(CNC(=O)CCCNC(=O)c2ccc(Cl)cc2)n1C,-1.01% (inactive)
10,CC(=O)N1CCc2cc(S(=O)(=O)NC3CCCCC3)ccc21,-5.2% (inactive)
11,CC(=O)n1cc([C@H]2C=C(C(=O)N3CCOCC3)O[C@@H](OCc3ccc(CO)cc3)C2)c2ccccc21,-20.8% (inactive)
12,COc1ccc(-n2ncc3c2CC(C)(C)CC3NC(=O)CCc2c(C)nn(C)c2C)cc1 (stereo not given),4.43% (inactive)
13,Cc1c(C(=O)c2cccc([N+](=O)[O-])c2)c2ccccn2c1CCC#N,-34.5% (inactive)
14,O=C(CN1CCSCC1)N/N=C/c1ccc(F)cc1,-0.98% (inactive)
15,COC(=O)c1cc(NS(=O)(=O)c2ccc3c(c2)c(=O)n(C)c(=O)n3C)cc(C(=O)OC)c1,-0.04% (inactive)
16,O=C(Nn1c(SCc2ccc([N+](=O)[O-])cc2)nc2ccccc2c1=O)c1ccc(F)cc1,-2.25% (inactive)
17,COc1ncnc2c1N=C1CC(C)(C)CC(N)=C1S2,-11.6% (inactive)
18,CCOC(=O)c1sc(NC(=O)CSc2nc(O)c(Cc3ccccc3)c(=O)[nH]2)nc1C,2.73% (inactive)
19,COc1ccc(-c2cc(C(=O)N3CCN(Cc4ccc5c(c4)OCO5)CC3)on2)cc1OC,4.54% (inactive)
20,CNC1(c2nnnn2-c2c(C)cccc2C)CCOC(C)(C)C1 (stereo not given),-0.18% (inactive)
21,Cc1ccc(CN2CCN(Cc3ccc4ncccc4c3)CC2CCO)cc1 (stereo not given),7.01% (inactive)
22,COCC1CCCN(Cc2nc(-c3ccc4c(c3)OCO4)no2)C1 (stereo not given),9.31% (inactive)
23,CS(=O)(=O)n1nc(-c2ccco2)nc1N,15.3% (inactive)
24,NNC(=O)COc1ccc(C2SCCS2)cc1,54.2% (active)

row,Compound,inhibition
1,O=C(COC(=O)c1ccco1)NCc1ccc(Cl)cc1,5.08% (inactive)
2,Cc1noc(C)c1CSCC(=O)N(CCC(C)C)c1c(N)n(Cc2ccccc2)c(=O)[nH]c1=O,-2.16% (inactive)
3,COC(=O)N/N=C/c1ccc(-c2ccc(Cl)c(Cl)c2)o1,12.9% (inactive)
4,Cc1cc(C(=O)Nc2c(C)nn(Cc3ccccc3)c2C)on1,34.7% (inactive)
5,O=C(COc1ccccc1F)NNC(=O)c1ccc(N2CCCCC2)c([N+](=O)[O-])c1,19.2% (inactive)
6,Cc1cc(C(=O)NNS(=O)(=O)c2ccccc2C(F)(F)F)nn1C(C)(C)C,2.36% (inactive)
7,Cc1cc(OCCN2CCCC2)cc(C(C)C)c1,-8.43% (inactive)
8,Cc1ccc(S(=O)(=O)N2CCN(C(=O)COC(=O)CNC(=O)c3ccc(C(C)(C)C)cc3)CC2)c(C)c1,-0.38% (inactive)
9,O=S(=O)(O)c1nc2ccccc2n1Cc1ccc(Cl)cc1Cl,16.4% (inactive)
10,COc1ccc(NC(=O)NC2CC3CCCC(C2)N3Cc2ccccc2)cc1 (stereo not given),6.26% (inactive)
11,N#CC1(NC(=O)COc2ccc3oc4ccccc4c3c2)CCCCC1,17.8% (inactive)
12,Nc1nc(SCC(=O)NNc2c(Cl)cc(Cl)cc2Cl)n[nH]1,-17.3% (inactive)
13,CC1(C)S[C@@H]2[C@H](N=CN3CCCCCC3)C(=O)N2[C@H]1C(=O)O,4.34% (inactive)
14,COc1ccc(C(=O)Oc2ccc(-c3nnco3)cc2)cc1S(=O)(=O)N1CCOCC1,-1.94% (inactive)
15,COC(=O)N/N=C/c1cn(CCCOc2ccc(C)cc2)c2ccccc12,1.98% (inactive)
16,Cc1cc(C)cc(NC(=O)COC(=O)c2cc(C)oc2C)c1,3.64% (inactive)
17,O=C(O)c1ccc(-n2cccc2)cc1O,7.46% (inactive)
18,Cc1ccc(N(CC(O)CN2CCCC2)S(=O)(=O)c2ccccc2)cc1 (stereo not given),4.52% (inactive)
19,CN(C(=O)COC(=O)Cn1cnc2c1c(=O)n(C)c(=O)n2C)C1(C#N)CCCCC1,0% (inactive)
20,O=C(CSc1nnc(-c2ccco2)n1-c1ccccc1)NCCc1ccccc1,4.12% (inactive)
21,CC(C)(C)C(=O)Cn1c(NCCO)nc2ccccc21,-16.2% (inactive)
22,O=C(Nc1ccc(Br)cc1)C1CCC(=O)N1Cc1ccccc1Cl (stereo not given),28.5% (inactive)
23,CC/C(O)=C1\C(=O)CC(C)(C)CC1=NCCc1nc2ccccc2[nH]1,55.8% (active)
24,CCN(CC)S(=O)(=O)c1ccc(OC)c(NC(=O)CCc2c(C)noc2C)c1,9.08% (inactive)

row,Compound,inhibition
1,CCOc1cc(C(=S)N2CCOCC2)ccc1OS(=O)(=O)c1ccc(Br)cc1,6.18% (inactive)
2,CCOC(=O)c1ccc(N2C(=O)CC(N3CCN(C(=O)c4ccccc4)CC3)C2=O)cc1 (stereo not given),2.59% (inactive)
3,Cc1cc(C(=O)OCC(=O)NCc2ccco2)c(C)n1-c1ccccc1,64.6% (active)
4,CN(c1ccccc1)S(=O)(=O)c1ccc(Cl)c(C(=O)OCC(=O)NCc2ccco2)c1,17.3% (inactive)
5,CC1(C)S[C@@H]2[C@H](NC(=O)COc3ccccc3)C(=O)N2C1C(=O)OCc1ccccc1 (stereo not given in full),-9.56% (inactive)
6,CCn1c(C)nc2cc(C(=O)NNS(=O)(=O)c3ccc(C)cc3C)ccc21,1.05% (inactive)
7,CC(=O)NC12CC3CC(C1)CC(C(=O)N1CCN(S(=O)(=O)c4cccs4)CC1)(C3)C2,49.5% (active)
8,CC[C@@H]1CCCCc2ccccc2[C@@H](C(=O)C[C@H](O)CC(C)=O)OC1=O,-25.7% (inactive)
9,CC(=O)NC12CC3CC(C1)CC(C(=O)N1CCN(C(=O)c4ccco4)CC1)(C3)C2,6.83% (inactive)
10,CC1(C(=O)NCCc2c[nH]c3ccccc23)C=CC2(CCCCC2)N1C(=O)c1ccccc1 (stereo not given),52.7% (active)
11,COCCCn1c(-c2cccs2)nc2nc3ccccc3nc21,-3.42% (inactive)
12,COc1cccc(-c2cccc(NC(=O)C3CCN(C4CCC4)CC3)c2)c1,58.8% (active)
13,COc1cccc(N(C(=O)c2snc(C(N)=O)c2N)C(C(=O)NCC2CCCO2)c2c[nH]c3ccccc23)c1 (stereo not given),-8.82% (inactive)
14,CCN(CC(=O)Nc1c(F)cccc1F)C(=O)c1ccc(-c2ccccc2)cc1,-6.8% (inactive)
15,Cc1ccc(/C=C/C(=O)OCC(=O)NCc2ccc(Cl)cc2)o1,50.7% (active)
16,CCCC[C@@H]1CN=C(N)N1CCc1cc(C(F)(F)F)cc(C(F)(F)F)c1,8.42% (inactive)
17,Cc1ccc(SCC(=O)Nc2ncc(C)s2)cc1,-0.13% (inactive)
18,CCCCOc1ccc(N(CC(=O)NC(C)C)C(=O)CCC(=O)Nc2ccccn2)cc1,23.1% (inactive)
19,Cc1cc(C)nc(/N=C2\NC(=O)CC(C(=O)O)N2c2ccc(Cl)cc2Cl)n1 (stereo not given),-2.34% (inactive)
20,O=C(CN1CCOCC1)Nc1cccc([N+](=O)[O-])c1,-3.87% (inactive)
21,O=C(c1cccnc1)N1CCN(S(=O)(=O)c2cccs2)CC1,0.7% (inactive)
22,CSCc1cc(N(C)C)nc(SCc2ccc(Cl)cc2Cl)n1,-0.25% (inactive)
23,O=C(Nc1nc(-c2ccco2)c(-c2ccco2)s1)c1ccco1,-14.9% (inactive)
